From the supplement of paper PMC6897291

Tests used:
U-2932 [1] = experiment: growth inhibition by drug alone (1 - RLU/untreated control) (fraction); higher = stronger inhibition; details: 177Lu-lilotomab satetraxetan 0 ug/ml
In short: (§1)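 A radiolabelled anti-CD37 antibody conjugate (~600 MBq/mg) was applied for 18 h at 0.5 µg/ml to RIVA and 1 µg/ml to U-2932 cells, with untreated cells run alongside. All cells were washed and seeded at 3,000 cells/well onto library-printed plates at 10/100 nM (RIVA) or 10/1,000 nM (U-2932). Growth inhibition was based on RealTime-Glo luminescence compared with untreated no-drug wells. Daily reads began on day 3 after 1 h at 37°C, with each value being 1 − RLU/mean of the 48 such wells on that plate.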

RIVA [2] = experiment: as above; details: 177Lu-lilotomab satetraxetan 0 ug/ml
In short: as §1

U-2932 [3] = experiment: growth inhibition by drug plus 177Lu-lilotomab satetraxetan (1 - RLU/untreated control) (fraction); higher = stronger inhibition; details: 177Lu-lilotomab satetraxetan 1 ug/ml
In short: as §1

RIVA [4] = experiment: as above; details: 177Lu-lilotomab satetraxetan 0.5 ug/ml
In short: as §1

| Structure (SMILES) | growth inhibition by drug alone (U-2932 [1]; 10 nM, time (day): 3) | growth inhibition by drug alone (U-2932 [1]; 10 nM, time (day): 4) | growth inhibition by drug alone (U-2932 [1]; 10 nM, time (day): 5) | growth inhibition by drug alone (U-2932 [1]; 10 nM, time (day): 6) | growth inhibition by drug alone (U-2932 [1]; 1000 nM, time (day): 3) | growth inhibition by drug alone (U-2932 [1]; 1000 nM, time (day): 4) | growth inhibition by drug alone (U-2932 [1]; 1000 nM, time (day): 5) | growth inhibition by drug alone (U-2932 [1]; 1000 nM, time (day): 6) | growth inhibition by drug alone (RIVA [2]; 10 nM, time (day): 3) | growth inhibition by drug alone (RIVA [2]; 10 nM, time (day): 4) | growth inhibition by drug alone (RIVA [2]; 10 nM, time (day): 5) | growth inhibition by drug alone (RIVA [2]; 10 nM, time (day): 6) | growth inhibition by drug alone (RIVA [2]; 100 nM, time (day): 3) | growth inhibition by drug alone (RIVA [2]; 100 nM, time (day): 4) | growth inhibition by drug alone (RIVA [2]; 100 nM, time (day): 5) | growth inhibition by drug alone (RIVA [2]; 100 nM, time (day): 6) | growth inhibition by drug plus 177Lu-lilotomab satetraxetan (U-2932 [3]; 10 nM, time (day): 3) | growth inhibition by drug plus 177Lu-lilotomab satetraxetan (U-2932 [3]; 10 nM, time (day): 4) | growth inhibition by drug plus 177Lu-lilotomab satetraxetan (U-2932 [3]; 10 nM, time (day): 5) | growth inhibition by drug plus 177Lu-lilotomab satetraxetan (U-2932 [3]; 10 nM, time (day): 6) | growth inhibition by drug plus 177Lu-lilotomab satetraxetan (U-2932 [3]; 1000 nM, time (day): 3) | growth inhibition by drug plus 177Lu-lilotomab satetraxetan (U-2932 [3]; 1000 nM, time (day): 4) | growth inhibition by drug plus 177Lu-lilotomab satetraxetan (U-2932 [3]; 1000 nM, time (day): 5) | growth inhibition by drug plus 177Lu-lilotomab satetraxetan (U-2932 [3]; 1000 nM, time (day): 6) | growth inhibition by drug plus 177Lu-lilotomab satetraxetan (RIVA [4]; 10 nM, time (day): 3) | growth inhibition by drug plus 177Lu-lilotomab satetraxetan (RIVA [4]; 10 nM, time (day): 4) | growth inhibition by drug plus 177Lu-lilotomab satetraxetan (RIVA [4]; 10 nM, time (day): 5) | growth inhibition by drug plus 177Lu-lilotomab satetraxetan (RIVA [4]; 10 nM, time (day): 6) | growth inhibition by drug plus 177Lu-lilotomab satetraxetan (RIVA [4]; 100 nM, time (day): 3) | growth inhibition by drug plus 177Lu-lilotomab satetraxetan (RIVA [4]; 100 nM, time (day): 4) | growth inhibition by drug plus 177Lu-lilotomab satetraxetan (RIVA [4]; 100 nM, time (day): 5) | growth inhibition by drug plus 177Lu-lilotomab satetraxetan (RIVA [4]; 100 nM, time (day): 6) |
| --- | --- | --- | --- | --- | --- | --- | --- | --- | --- | --- | --- | --- | --- | --- | --- | --- | --- | --- | --- | --- | --- | --- | --- | --- | --- | --- | --- | --- | --- | --- | --- | --- |
| O=c1[nH]nc(Sc2ncc([N+](=O)[O-])s2)n1-c1ccc2c(c1)OCCO2 | -0.0286 | -0.0355 | -0.112 | -0.247 | -0.00347 | 0.024 | -0.0622 | -0.12 | 0.00609 | -0.0273 | -0.0872 | -0.35 | -0.0796 | -0.0567 | -0.0833 | -0.162 | 0.0134 | 0.0456 | 0.0435 | 0.142 | 0.369 | 0.406 | 0.362 | 0.409 | 0.41 | 0.525 | 0.54 | 0.553 | 0.424 | 0.457 | 0.468 | 0.445 |
| COc1cc2nccc(Oc3ccc(NC(=O)NC4CC4)c(Cl)c3)c2cc1C(N)=O [E7080 (Lenvatinib)] | -0.0768 | -0.0782 | -0.0262 | 0.0583 | -0.0598 | -0.0139 | -0.0471 | 0.0893 | -0.272 | -0.277 | -0.3 | -0.325 | -0.113 | -0.192 | -0.168 | -0.219 | -0.0798 | -0.0346 | 0.0178 | 0.0795 | -0.0775 | 0.00296 | 0.0372 | 0.201 | 0.331 | 0.478 | 0.485 | 0.496 | 0.364 | 0.44 | 0.454 | 0.461 |
| Cc1cnc(-c2cnc(NCCNc3ccc(C#N)cn3)nc2-c2ccc(Cl)cc2Cl)[nH]1 | 0.154 | 0.101 | 0.0269 | -0.034 | 0.119 | 0.0751 | -0.139 | -0.197 | 0.0622 | 0.0911 | 0.0352 | -0.132 | -0.000657 | 0.0178 | -0.0435 | -0.16 | 0.0605 | 0.123 | 0.113 | 0.204 | 0.0116 | 0.0464 | 0.0105 | 0.0661 | 0.532 | 0.598 | 0.613 | 0.613 | 0.455 | 0.536 | 0.536 | 0.541 |
